# HT1080 IDH1KD tx: HT-1080 IDH1 knockdown cell toxicity (counter line); Potency, µM (top dose mostly 46.1 µM), for the others: at the highest dose activity, negative = toxicity, most hits filed as cytotoxic; 360,000 compounds, 2% hits; HT-1080 IDH1 knockdown viability, ATP luminescence, 48 h;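 further: 0% = DMSO wells and -100% = cell-free medium wells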
#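 Assay cells: HT-1080 with IDH1 knockdown, 750 per well, RPMI/5% FBS. Exposure: 48 h at 37 °C following 2 h pre-incubation. Read: CellTiter-Glo luminescence; fitted concentration-response, curve class assigned.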
# KB-V1 cytotox: KB-V1 MDR subline cytotoxicity. KB-V1 MDR cells viability, CellTiter-Glo, 72 h. Potency, µM (highest dose often 46.1 µM), usual class: cytotoxic. 400,000 compounds, 3.4% hits. AID 1347076; further: nearly all actives have a fitted effect of over 60% in size
#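 KB-V1 MDR subline cells in DMEM (phenol-red free, 10% FBS) exposed to compounds in qHTS concentration series for 72 h at 37 degrees C. Viability read by CellTiter-Glo luminescence; concentration-effect curves fitted after normalization and correction.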
# TDP1 cell noCPT: qHTS for Inhibitors of human tyrosyl-DNA phosphodiesterase 1 (TDP1): qHTS in cells in absence of CPT; DT40 Tdp1-/- hTDP1 cells, no CPT, ATP luminescence, 48 h; 420,000 compounds, 15% hits; Potency, µM (highest dose often 46.2 µM), inactives show at the top dose activity change, negative = growth inhibition, most hits filed as inhibitors; further: nearly all actives have a fitted effect of over 55% in size
#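 Stably hTDP1-transfected Tdp1-null chicken DT40 cells were treated with library compounds minus camptothecin and grown for at least 48 hr at 37 °C, after which cellular ATP was quantified by luminescence.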
# KB-3-1 tox: KB-3-1 parental cell cytotoxicity; 400,000 compounds, 1.4% hits; AID 1347075; KB-3-1 viability, CellTiter-Glo ATP luminescence, 72 h; Potency, µM (series often up to 46.1 µM), actives largely listed as cytotoxic; further: nearly all actives have a fitted effect of over 60% in size
#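 Cytotoxicity measured as CellTiter-Glo luminescence after 72 h at 37 C. Compound titrations were pinned onto drug-naive KB-3-1 parental adenocarcinoma cells grown in DMEM with 10% FBS, and normalized data fitted to concentration-response curves.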
# DT40 TDP1 CPT: growth inhibition of DT40 Tdp1-/-;hTDP1 cells with camptothecin (screen for TDP1 inhibitors); AID 686979; 420,000 compounds, 12% hits; chicken DT40 Tdp1-/-;hTDP1 cells + 20 nM CPT, ATP luminescence, 48 h; Potency, µM (highest dose often 46.2 µM), for inactives: at the top dose activity change, negative = growth inhibition, actives largely listed as inhibitors; further: nearly all actives have a fitted effect of over 55% in size
#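 Chicken DT40 Tdp1-/- cells complemented with human TDP1, 400 cells/well, exposed to compounds plus 20 nM camptothecin for at least 48 h at 37 C; viability read as ATP content by CellTiter-Glo luminescence.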
# HT1080NT lethal: kills 2HG-producing HT-1080-NT fibrosarcoma cells; HT-1080-NT fibrosarcoma viability, CellTiter-Glo ATP luminescence, 48 h; Potency, µM (highest dose often 46.1 µM), without a hit: at the highest dose activity, negative = less viability, hits mostly cytotoxic; 360,000 compounds, 1.6% hits; AID 686970;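 further: NT is the 2HG producing partner of a matched IDH1 knockdown line; 0% = DMSO-treated cells and -100% = media-only wells without cells; nearly all actives have a fitted effect of over 55% in size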
#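 Luminescent CellTiter-Glo readout after 48 hours of compound exposure at 37 degrees C defined viability of HT-1080-NT cells. Activity was normalized to DMSO wells and cell-free media wells; concentration-response curves were fitted and assigned curve classes.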
# An asterisk follows results filed as active; i = inactive; ? = inconclusive; · = no result given; [ ] = dose if it differs, or a comment. In the library only some 19% were active in any assay of this set; here they are far more common. The call rests on the fitted dose curve; in most records, active means well fitted curve in the direction sought with a large enough effect; inconclusive means small, poorly fitted or top-dose-only effect, or another doubt; inactive means no such curve, though single readings can be large; an effect the other way counts as inactive or inconclusive. Unless noted, on the % scale 0 is the no-effect control and ±100 the full control effect; potency means the concentration at half of the fitted maximal effect.
SMILES,HT1080 IDH1KD tx,KB-V1 cytotox,TDP1 cell noCPT,KB-3-1 tox,DT40 TDP1 CPT,HT1080NT lethal
CCc1ccc(OCC(=O)NC(NC(=S)Nc2ccc(Cl)cc2)C(Cl)(Cl)Cl)cc1 (configuration not stated),?,3.66µM*,13µM*,8.2µM*,14.6µM*,?
O=C1C(=O)C(c2cc(O)c(O)c(O)c2)Oc2cc(O)cc(O)c21 (configuration not stated),·,i,?,?,?,·
CCC(=O)N1CCN(c2cc(N3CCCC3)c(F)cc2[N+](=O)[O-])CC1,?,?,8.3%,i,-16.7%,-2.2%
Cc1cc(C)n(-c2nc3ccccc3nc2Nc2cccc(C)c2C)n1,·,i,-16.2%,i,-13.1%,·
Cc1oc(-c2cccc(NC(=O)c3ccccn3)c2)nc1CNC(=O)C#Cc1ccccc1,·,·,23.1µM*,·,?,·
COc1ccccc1N1CCN(CC(=O)Nc2ccc(Cl)c(C(F)(F)F)c2)CC1,?,?,?,i,20.6µM*,-25.6%
O=C(CCCN1C(=O)c2cccnc2C1=O)Nc1ccc(F)cc1Cl,6.5%,i,14.8%,i,-3.6%,4.5%
COc1ccc(CCNC(=S)NCCc2c[nH]c3ccccc23)cc1,-8.5%,?,?,i,?,-1.2%
CC1=C(C(=O)Nc2ccc(C)cc2C)C(c2ccc(C)o2)NC(=S)N1 (configuration not stated),-7.4%,?,-9.0%,i,-5.8%,-3.6%
O=C1Nc2ccc(Br)cc2/C1=C/C(=O)c1ccc2c(c1)OCO2,?,?,3.26µM*,?,5.8µM*,?
CC(C)C[C@H]1CN=C(Nc2ccccc2)N1CCCC1CCCCC1,-23.4%,i,18.4µM*,i,?,-19.0%
CC(C)CNC(=O)c1cccc(NC(=O)c2ccco2)c1,23.8%,i,-6.6%,i,-9.3%,1.3%
CC[C@@]1(C(=O)OC)N[C@H](CN(C)C(=O)c2ccc(C)cc2)[C@@H]2C(=O)N(C)C(=O)[C@@H]21,7.8%,i,0.3%,i,2.4%,13.9%
CCCn1c2ccccc2c2cnn(CC(=O)NC3CCC(C)CC3)c(=O)c21 (configuration not stated),2.6%,i,4.4%,i,-2.9%,10.3%
Cn1cccc1C1C=C(c2ccc(C(C)(C)C)cc2)Nc2ncnn21 (configuration not stated),-9.9%,16.4µM*,23.1µM*,?,?,-3.1%
Cc1ccc(C(C)NC(=O)c2cc3cc(Br)ccc3oc2=N)cc1 (configuration not stated),-1.0%,?,20.6µM*,i,23.1µM*,9.3%
O=S(=O)(Nc1ccc(-c2ccc(N3CCCCC3)nn2)cc1)c1ccc(OC(F)(F)F)cc1,·,?,16.4µM*,i,?,·
O=C(CN1CCN(c2ccccn2)CC1)Nc1ccc(OC(F)(F)F)cc1,-5.1%,i,23.1µM*,i,-4.6%,-25.9%
C[C@H](NC(=O)C1CCN(S(=O)(=O)c2ccccc2)CC1)C(=O)NCc1ccncc1,9.8%,i,0.1%,i,-9.9%,-0.2%
O=C1CC2CCCC(C1)S2=O (configuration not stated),3.2%,i,4.3%,i,1.5%,0.5%
CCCn1c2ccccc2c2cnn(CC(=O)NC3CCCC(C)C3C)c(=O)c21 (configuration not stated),0.0%,i,2.06µM*,i,?,6.6%
Cc1cc(C(=O)CN2c3cccc4cccc(c34)S2(=O)=O)c(C)n1C,14.6µM*,i,3.26µM*,?,4.61µM*,-29.7%[9.24 µM]
CCOc1ccc(C(=O)NCC(=O)Nc2cc(C)ccn2)cc1OCC,-1.9%,i,23.7%,i,2.4%,2.3%
Cc1cc(OCC(=O)OCC(=O)N(Cc2ccccc2)C(C)(C)C)ccc1Cl,6.3%,i,-11.0%,i,-18.8%,7.5%
COc1ccc(/C=N/Nc2nc(Nc3ccccc3)nc(N3CCCCC3)n2)c(OC)c1,0.0%,i,20.6µM*,?,?,-0.4%
SMILES,HT1080 IDH1KD tx,KB-V1 cytotox,TDP1 cell noCPT,KB-3-1 tox,DT40 TDP1 CPT,HT1080NT lethal
Cc1ccc(CNc2ncc(-c3ccc4c(c3)OCO4)n2C)cc1,-11.2%,i,20.6µM*,i,?,-19.5%
COCCNC(=O)c1c[nH]c2ccc(S(=O)(=O)N3CCc4ccccc43)cc2c1=O,2.31µM*,i,6.51µM*,?,14.6µM*,2.31µM*
COc1ccc(CCN2C(=O)CC(NC34CC5CC(CC(C5)C3)C4)C2=O)cc1OC (configuration not stated),-18.9%,?,18.4µM*,i,?,-15.5%
Cc1ccc(Cn2c(=O)n(-c3cccc(C(F)(F)F)c3)c(=O)c3c(C)c(C)sc32)c(C)c1,·,i,?,i,?,·
Cc1ccc(COCC(CC(C)C)N2CCN(C(=O)c3cccc(C(F)(F)F)c3)CCC2=O)cc1 (configuration not stated),-10.4%,i,?,i,?,-2.6%
COc1ccc(-n2cnc3sc4c(c3c2=O)CCCC4)cc1,-17.5%,16.4µM*,?,i,?,0.6%
Cc1ncc2c(c1CNC(=O)/C=C/c1cccs1)CCN(C(=O)c1noc3c1CCCC3)C2,·,·,-4.4%,·,15.2%[9.04 µM],·
CC(=O)Nc1ccc(-c2csc(NC(=O)c3ccc(C)o3)n2)cc1,6.1%,i,9.2µM*,i,13µM*,12.6%
COc1ccccc1CNC(=O)Cn1ncc2c3ccccc3n(Cc3ccccc3C)c2c1=O,·,i,16.4µM*,i,7.31µM*,·
CCOC(=O)Cn1c2c(c(=N)c3c1CCC3)CCC2,-23.3%,i,-7.4%,?,-7.7%,-4.1%
O=C(OCCOc1ccc(Cl)cc1)c1cc(S(=O)(=O)N2CCCCC2)ccc1N1CCOCC1,?,?,?,?,13µM*,-18.8%
Cc1ccc(-c2c[n+](CC(=O)Nc3nc(-c4ccccc4)cs3)c3n2CCC3)cc1,23.1µM*,i,18.4µM*,i,14.6µM*,?
CCOC(=O)c1c(C)oc2nc(C)nc(NCC3CCN(Cc4cccc(Cl)c4)CC3)c12,·,i,-19.2%,i,-21.5%,·
Cc1ccc(NC(=O)CN(C)c2ccc(S(=O)(=O)N3CCCC3)cn2)cc1,-4.9%,?,?,i,-7.2%,-0.9%
COC(=O)C1(C(=O)OC)C/C=C\CN(S(=O)(=O)c2ccccc2[N+](=O)[O-])CC1,16.7%,i,-27.9%,i,-2.1%,25.2%
CCCOc1ccc(-c2nonc2NC(=O)c2oc3ccc(Cl)cc3c2C)cc1OCCC,·,i,7.31µM*,i,?,·
COc1ccc(C(=O)Nc2ccc(C(=O)N3CCOCC3)cc2)cc1OC,-1.5%,i,-11.4%,i,-17.3%,-22.8%

# Screening data (PubChem BioAssay)
